Screen size: about 350,000 compounds; about 2,100 (0.6%) were called active.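 The calls were made as follows: active = inhibition of the ligand-induced calcium signal above about 50% at the single tested concentration (limit read from the data); inactive = the rest.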 Only a selection was taken, and actives are over-represented in it overall.
Test: blockers of CRF-evoked CRF-R2/CRF-BP calcium response – cell-based, HEK293, calcium dye fluorescence, uHTS, primary screen (AID 588475)
Details: CRF-induced calcium fluorescence, at 11.8 µM, active compounds read high
For `O=C(COc1ccc2ccccc2c1)N1CCN(Cc2ccncc2)CC1`, the inhibition was -1.35% (inactive).
In the case of `CCCCCn1c(=O)c(C(=O)Nc2c(C)n(C)n(-c3ccccc3)c2=O)c(O)c2ccccc21`, the inhibition is reported as 56.7% (active).
For `CCCCCn1c(=O)c(C(=O)NCc2ccccc2)c(O)c2ccccc21`, the inhibition was 3.02% (inactive).
In the case of `O=c1c2ccccc2nc(-c2ccc(Cl)cc2Cl)n1-c1ccncc1`, the inhibition is reported as 13.6% (inactive).
In the case of `CCCCn1c(=O)c(C(=O)Nc2ccccc2Cl)c(O)c2ccccc21`, the inhibition is reported as -17.9% (inactive).
